Assay results published in PubChem BioAssay (NCATS).
Calls of active or inactive are those of the source.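 The calls were made as follows: active = calcium activation more than 3 SD above the typical response in the agonist read; inactive = the rest.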

Target: Thyrotropin-releasing hormone receptor (Homo sapiens) (UniProt P34981)
Test: qHTS for Small Molecule Agonists and Allosteric Enhancers of Human TRH Receptor: Validation Screen for Agonists (AID 493127);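 also: intracellular calcium rise by fluo-8 fluorescence before TRH EC20 addition; 0% is about no effect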
Details: TRH receptor agonist cell assay; at 2 µM; hits give high values
Description: NIH Chemical Genomics Center [NCGC]
NIH Molecular Libraries Probe Centers Network [MLPCN]
Assay Submitter (PI): Marvin Gershengorn
This project aims to identify small drug-like molecules that activate (agonists) the thyrotropin releasing hormone (TRH) receptor (TRHR) or enhance its TRH-stimulated activity (allosteric enhancers). TRHR, a drug-accessible cell surface receptor expressed in specific brain regions, and its ligand TRH have been implicated in several central nervous system disorders, including depression and anxiety. Small molecule TRHR agonists or allosteric enhancers that are metabolically stable and able to cross the blood-brain barrier might serve as probes to elucidate the roles of brain TRH receptors in animal models, and might be valuable as lead compounds for the development of drugs to treat patients with central nervous system disorders.
Upon TRHR-Gq activation in TRHR cells, intracellular calcium is released from stores in the endoplasmic reticulum. […] This validation screen measures compound-induced activation of calcium release.
For the HTS assay freshly prepared cells are plated at a density of 2000/well in 3 ul of complete DMEM medium containing 10% serum in 1536-well plates and cultured over night at 37 C in a humidified incubator with 5% CO2. The next day, 2 ul of a no wash calcium dye (ABD Bioquest) was added to the cells and plates were incubated at room temperature for 1 hour. For the assay, assay plates were loaded into the FDSS kinetic plate reader. A 10 cycle (1 second/cycle) baseline measurement is taken and then the FDSS online 1536 pintool delivers 23 nl of compound library (as well as TRH controls) to the plate. The plate is measured for kinetically at 1 cycle/sec for 180 seconds and is considered to be the agonist portion of the assay (eg, compounds which activate a positive calcium response during this portion are flagged as potential agonists). Following the 180 second read, 1 ul of either an EC20 (positive modulation assay) is delivered by an onboard pipette head. Measurements are taken kinetically for an additional 180 seconds.
TRHR FDSS Screening Protocol
1. Reagent, 3 uL 2000 cells/well 1536 TC treated Black plate in media containing 10% FCS
2. Time, 18 hours, 33.5C 5% CO2 (cells grown at 37C)
3. Reagent, 2 uL ABD fluo-8 Ca dye
4. Time, 30 min-1.5hrs hours, Room temp (6 plates/batch)
5. Detector, EX 480/EM 530C, FDSS 10 cycles baseline (1sec/cycle)
6. Compound, 23 nL of stock solution from library
7. Detector, EX 480/EM 530C, FDSS 230 cycles (1sec/cycle) Agonist mode
8. Compound, 1 ul EC20 of TRH made up in HEPES HBSS, 10 nM final
9. Detector, EX 480/EM 530C, FDSS 100 cycles (1sec/cycle) Potentiator mode

Chain of Thyrotropin-releasing hormone receptor (Homo sapiens) (P34981 whole entry, looked up): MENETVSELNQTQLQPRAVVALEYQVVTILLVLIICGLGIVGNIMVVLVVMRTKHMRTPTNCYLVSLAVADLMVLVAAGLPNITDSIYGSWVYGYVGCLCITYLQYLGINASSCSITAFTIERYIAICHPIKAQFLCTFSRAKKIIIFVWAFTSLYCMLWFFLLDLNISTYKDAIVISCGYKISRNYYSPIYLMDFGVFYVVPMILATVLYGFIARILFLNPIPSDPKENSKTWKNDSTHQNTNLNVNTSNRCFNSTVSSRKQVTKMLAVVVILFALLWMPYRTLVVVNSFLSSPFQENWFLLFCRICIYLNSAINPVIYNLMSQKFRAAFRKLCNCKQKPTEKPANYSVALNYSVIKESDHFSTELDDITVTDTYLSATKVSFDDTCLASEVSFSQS

activation, inactive:
NC(=NCc1ccc(Cl)c(Cl)c1)NC(=O)c1nc(Cl)c(N)nc1N 4.94%
COc1ccc2c(c1OC)C(=O)OC2C1c2c(cc3c(c2OC)OCO3)CCN1C (stereo not given) -4.69%
CN1CCc2c(cc(O)c(O)c2Cl)C(c2cccc(Cl)c2)C1 (stereo not given) 0.0625%
CN(C)CCCO[C@H]1C([C@H](O)CO)O[C@@H]2OC(C)(C)O[C@@H]21 (stereo not given in full) 0.75%
CC#C[C@]1(O)CC[C@H]2C3CCC4=CC(=O)CCC4=C3[C@@H](c3ccc(N(C)C)cc3)C[C@@]21C (stereo not given in full) 28.5%
CCCC1O[C@@H]2C[C@H]3[C@@H]4CCC5=CC(=O)C=C[C@]5(C)C4[C@@H](O)C[C@]3(C)[C@]2(C(=O)CO)O1 (stereo not given in full) 2.06%
C[C@@H](Oc1ccc(Oc2cnc3ccc(Cl)cc3n2)cc1)C(=O)O -0.0625%
Nc1ncnc2c1ncn2[C@@H]1O[C@H](COP(=O)(O)OP(=O)(O)OP(=O)(O)OP(=O)(O)OC[C@@H]2O[C@H](n3cnc4c(N)ncnc43)[C@@H](O)[C@@H]2O)[C@H](O)[C@H]1O 13.9%
Nc1ncnc2c1nc(Br)n2C1O[C@H]2COP(=O)(O)O[C@@H]2C1O (stereo not given in full) 0.688%
CNC(=O)[C@H]1O[C@@H](n2cnc3c(N)ncnc32)[C@H](O)[C@H]1O -0.0625%
